Data taken from the supplement of paper PMC12494721.
Counter-ions that a name gives are not always drawn.

How the values were obtained:
Conditions in all cases: incubation time: 27 h, anaerobic, 37 °C;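 for the amine columns active = adjusted P below 0.05 in both replicates with a change the same way and a mean fold change under 0.8 or over 1.25; inactive = the rest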
[1] = system: Clostridium sporogenes DSM 1664; assay: growth (OD595) fold change vs plate DMSO controls (fold change (ratio)); higher = more growth
Summary of the method: (§1)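 Growth is calculated as fold change against the median of the DMSO control wells on each plate. Readings at 595 nm from anaerobic mGAM cultures (96-well, 27 h, 37 °C) were blank-subtracted, background-corrected with 20 µM compound solutions in water, and converted to OD by a calibration factor of 5. Fold changes above 1.5 were recorded as NA, and results are means of 2 biological replicates.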

Escherichia coli IAI1 [2] = assay: as above
Summary of the method: as §1

[3] = system: Klebsiella aerogenes DSM 30053; assay: as above
Summary of the method: as §1

[4] = system: Ruminococcus gnavus DSM 108212; assay: as above
Summary of the method: as §1

[5] = system: Klebsiella aerogenes DSM 30053; assay: fold change of Histamine concentration vs plate DMSO controls (fold change (ratio)); higher = more amine produced, active = hit call of the paper (significant change in both replicates, either direction)
Summary of the method: (§2)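 Amines were quantified by LC–triple-quadrupole MS in dynamic MRM mode against external calibration curves, with drift correction within each batch. The samples were whole anaerobic mGAM cultures of four gut bacterial strains, grown for 27 h at 37 °C in 80 µL wells and extracted with cold acetonitrile/methanol with 0.1% formic acid, then centrifuged. Values are reported as fold change over DMSO controls on the same plate. The mean of 2 biological replicates is given.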

[6] = system: Clostridium sporogenes DSM 1664; assay: fold change of Tryptamine concentration vs plate DMSO controls (fold change (ratio)); higher = more amine produced, active = hit call of the paper (significant change in both replicates, either direction)
Summary of the method: as §2

[7] = system: Ruminococcus gnavus DSM 108212; assay: as above
Summary of the method: as §2

Escherichia coli IAI1 [8] = assay: fold change of Putrescine concentration vs plate DMSO controls (fold change (ratio)); higher = more amine produced, active = hit call of the paper (significant change in both replicates, either direction)
Summary of the method: as §2

[9] = system: Klebsiella aerogenes DSM 30053; assay: as above
Summary of the method: as §2

Escherichia coli IAI1 [10] = assay: fold change of Cadaverine concentration vs plate DMSO controls (fold change (ratio)); higher = more amine produced, active = hit call of the paper (significant change in both replicates, either direction)
Summary of the method: as §2

[11] = system: Klebsiella aerogenes DSM 30053; assay: as above
Summary of the method: as §2

[12] = system: Ruminococcus gnavus DSM 108212; assay: fold change of 2-Phenylethylamine concentration vs plate DMSO controls (fold change (ratio)); higher = more amine produced, active = hit call of the paper (significant change in both replicates, either direction)
Summary of the method: as §2

Row | Structure (SMILES) | growth [1] | growth (Escherichia coli IAI1 [2]) | growth [3] | growth [4] | fold change of Histamine concentration [5] | fold change of Tryptamine concentration [6] | fold change of Tryptamine concentration [7] | fold change of Putrescine concentration (Escherichia coli IAI1 [8]) | fold change of Putrescine concentration [9] | fold change of Cadaverine concentration (Escherichia coli IAI1 [10]) | fold change of Cadaverine concentration [11] | fold change of 2-Phenylethylamine concentration [12]
1 | CC(=O)c1ccc2c(c1)N(CCCN(C)C)c1ccccc1S2 [Acetopromazine maleate salt] (20 µM) | 0.96 | 1 | 0.976 | 0.878 | 1.03 (inactive) | 1.01 (inactive) | 1.01 (inactive) | 1 (inactive) | 1.01 (inactive) | 1.03 (inactive) | 0.983 (inactive) | 1.03 (inactive)
2 | CC1CNc2c(cccc2S(=O)(=O)N[C@@H](CCCNC(=N)N)C(=O)N2CC[C@@H](C)C[C@@H]2C(=O)O)C1 (some centres not stated) [Argatroban] (20 µM) | 1.12 | 0.953 | 1.16 | 0.732 | 0.986 (inactive) | 0.976 (inactive) | 0.987 (inactive) | 0.978 (inactive) | 1.04 (inactive) | 1.01 (inactive) | 1 (inactive) | 0.937 (inactive)
3 | Cc1nc2ccccn2c(=O)c1CCN1CCC(C(=O)c2ccc(F)cc2)CC1 [Pirenperone] (20 µM) | 0.963 | 1.01 | 1.01 | 1.05 | 1.06 (inactive) | 0.996 (inactive) | 0.997 (inactive) | 0.995 (inactive) | 1.01 (inactive) | 1.03 (inactive) | 0.983 (inactive) | 0.969 (inactive)
4 | CCCc1ncc(C[n+]2ccccc2C)c(N)n1 [Amprolium hydrochloride] (20 µM) | 1.01 | 0.954 | 0.982 | 0.95 | 1.01 (inactive) | 1 (inactive) | 1.11 (inactive) | 0.995 (inactive) | 0.941 (inactive) | 0.936 (inactive) | 1.03 (inactive) | 1.15 (inactive)
5 | O=[N+]([O-])c1ccc2c(c1)Cc1ccccc1-2 [2-Nitrofluorene] (20 µM) | 0.873 | 0.978 | 0.973 | 0.994 | 0.997 (inactive) | 1 (inactive) | 1.04 (inactive) | 0.97 (inactive) | 1 (inactive) | 1.04 (inactive) | 0.995 (inactive) | 1.02 (inactive)
6 | CO[C@H]1C[C@H](O[C@H]2[C@H](C)[C@@H](O[C@@H]3O[C@H](C)C[C@H](N(C)C)[C@H]3OC(C)=O)[C@@H](C)C[C@@]3(CO3)C(=O)[C@H](C)[C@@H](OC(C)=O)[C@@H](C)[C@@H](C)OC(=O)[C@@H]2C)O[C@@H](C)[C@@H]1OC(C)=O [Troleandomycin] (20 µM) | 0.0017 | 0.966 | 1.03 | 0.456 | 0.976 (inactive) | 0.0831 (active) | 0.676 (active) | 1.01 (inactive) | 0.987 (inactive) | 1 (inactive) | 1.01 (inactive) | 0.769 (active)
7 | c1ccc(C2CN3CCSC3=N2)cc1 (configuration not stated) [Tetramisole hydrochloride] (20 µM) | 0.855 | 0.574 | 1.07 | 0.976 | 1.04 (inactive) | 0.939 (inactive) | 1.01 (inactive) | 1.33 (inactive) | 1.03 (inactive) | 2 (active) | 0.992 (inactive) | 1.03 (inactive)
8 | CN(C)C(=O)Nc1ccc(Cl)c(Cl)c1 (20 µM) | 1.05 | 1.02 | 0.938 | 1.08 | 1.01 (inactive) | 0.947 (inactive) | 0.962 (inactive) | 0.97 (inactive) | 0.976 (inactive) | 0.991 (inactive) | 0.99 (inactive) | 0.954 (inactive)
9 | CC(=O)S[C@@H]1CC2=CC(=O)CC[C@]2(C)[C@H]2CC[C@@]3(C)[C@@H](CC[C@@]34CCC(=O)O4)[C@H]12 [Spironolactone] (20 µM) | 1.1 | 0.915 | 0.916 | 0.833 | 1 (inactive) | 1.03 (inactive) | 1.06 (inactive) | 1.02 (inactive) | 1.01 (inactive) | 1.02 (inactive) | 1 (inactive) | 1.01 (inactive)
10 | Cc1cc2c(cc1S(N)(=O)=O)S(=O)(=O)CCC2 [Meticrane] (20 µM) | 0.974 | 1.03 | 1.02 | 1.24 | 1.05 (inactive) | 1.01 (inactive) | 0.986 (inactive) | 0.983 (inactive) | 1.01 (inactive) | 1.02 (inactive) | 0.986 (inactive) | 1 (inactive)
11 | CCOC(=O)C(C)(C)Oc1ccc(Cl)cc1 [Clofibrate] (20 µM) | 1.24 | 1.23 | 1.03 | 0.977 | 1.07 (inactive) | 1.04 (inactive) | 1 (inactive) | 1.18 (inactive) | 1.03 (inactive) | 0.919 (inactive) | 0.996 (inactive) | 0.97 (inactive)
12 | Cc1cccn2c(=O)c(-c3nnn[nH]3)cnc12 [Pemirolast potassium] (20 µM) | 0.934 | 0.984 | 0.975 | 0.807 | 1.03 (inactive) | 1.02 (inactive) | 1.01 (inactive) | 0.994 (inactive) | 1.01 (inactive) | 0.992 (inactive) | 1 (inactive) | 1.04 (inactive)
13 | O=C(O)COCCN1CCN(C(c2ccccc2)c2ccc(Cl)cc2)CC1 (configuration not stated) [Cetirizine dihydrochloride] (20 µM) | 1.02 | 1.07 | 1.04 | 0.959 | 0.94 (inactive) | 1.03 (inactive) | 1.01 (inactive) | 1.06 (inactive) | 0.997 (inactive) | 0.957 (inactive) | 1 (inactive) | 1.03 (inactive)
14 | O=C(O)c1ccccc1Nc1cccc(C(F)(F)F)c1 [Flufenamic acid] (20 µM) | 1.16 | 0.983 | 1.07 | 0.538 | 0.993 (inactive) | 0.918 (inactive) | 0.989 (inactive) | 1.03 (inactive) | 1.02 (inactive) | 1.03 (inactive) | 1.02 (inactive) | 0.981 (inactive)
15 | O=S(=O)(c1cccc2cnccc12)N1CCCNCC1 [Fasudil Hydrochloride] (20 µM) | 1.22 | 0.981 | 0.977 | 0.969 | 1.05 (inactive) | 0.964 (inactive) | 1.01 (inactive) | 1.01 (inactive) | 1.03 (inactive) | 1.03 (inactive) | 1.01 (inactive) | 0.942 (inactive)
16 | OC[C@H]1O[C@@](CO)(OC[C@@]2(OC[C@@]3(O[C@H]4O[C@H](CO)[C@@H](O)[C@H](O)[C@H]4O)O[C@H](CO)[C@@H](O)[C@@H]3O)O[C@H](CO)[C@@H](O)[C@@H]2O)[C@@H](O)[C@@H]1O [Nystose] (50 µM) | 1.05 | 1.09 | 1.02 | 1.05 | 1.05 (inactive) | 1.01 (inactive) | 1 (inactive) | 0.999 (inactive) | 1.01 (inactive) | 0.958 (inactive) | 0.995 (inactive) | 0.994 (inactive)
17 | CC(C)(C)NCC(O)COc1cccc2c1CC(O)C(O)C2 (configuration not stated) [Nadolol] (20 µM) | 1.08 | 0.986 | 1.03 | 0.969 | 0.981 (inactive) | 1.08 (inactive) | 1.02 (inactive) | 1.06 (inactive) | 0.988 (inactive) | 1 (inactive) | 1 (inactive) | 0.971 (inactive)
18 | CCc1ccc(CCOc2ccc(CC3SC(=O)NC3=O)cc2)nc1 (configuration not stated) [Pioglitazone] (20 µM) | 1.3 | 0.963 | 0.988 | 0.816 | 1 (inactive) | 0.918 (inactive) | 0.977 (inactive) | 1.02 (inactive) | 1.01 (inactive) | 0.968 (inactive) | 0.998 (inactive) | 0.904 (inactive)
19 | Nc1ncnc2c1ncn2[C@@H]1O[C@H](CO)[C@@H](O)[C@@H]1O [Vidarabine] (20 µM) | 1.1 | 1.07 | 0.99 | 0.857 | 1.05 (inactive) | 0.947 (inactive) | 0.935 (inactive) | 1.11 (inactive) | 1.02 (inactive) | 0.957 (inactive) | 0.989 (inactive) | 0.976 (inactive)
20 | CN(C)CCCO[C@@H]1[C@H]2OC(C)(C)O[C@H]2O[C@@H]1[C@H](O)CO [Amiprilose hydrochloride] (20 µM) | 1.09 | 1.03 | 1.01 | 1.1 | 1.07 (inactive) | 1.04 (inactive) | 1.04 (inactive) | 0.973 (inactive) | 1.02 (inactive) | 0.994 (inactive) | 0.992 (inactive) | 1.01 (inactive)
21 | CN(C)CCC=C1c2ccccc2CCc2ccccc21 [Amitryptiline hydrochloride] (20 µM) | 1.05 | 1.04 | 1.06 | 1.12 | 0.911 (inactive) | 0.996 (inactive) | 0.973 (inactive) | 1.01 (inactive) | 0.936 (inactive) | 1.01 (inactive) | 1.02 (inactive) | 1.01 (inactive)
